Test results: the supplement of paper PMC6555819

Tested on: PPARg:RXRa DBDmut IVT, anti-RXR (DBD mutation: RXRa K156A/R161A, NR concentration 270 nM, RXRa partner concentration 90 nM)
Assay: PBM binding z-score (relative to random genomic background probes); higher = stronger binding; sequences stand for … in GC…GCGATTGACAGCGTAGAATGAAGG
Outline: (§1)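 Regression normalization was applied to scanned fluorescence from custom Agilent 4×180K protein-binding microarrays. Before scanning, arrays were incubated 1 h with ligand-free nuclear receptor dimers, and binding was detected with antibodies against each partner (one per run). Binding z-scores use the random background probes as reference.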

Row | Sequence | PBM binding z-score
1 | TCATATAGGTAAATGCTAGGGGAAAGTCCGATCT | 4.25
2 | CCTTACGGTTCACTCCAGGTTATAGCATCGGAGT | 0.278
3 | ACTAGCAGGCCAAGTTTGGGTCTCTCAAACAAAG | 0.491
4 | TCGACTAGGTTAGTCGGGGCATTCAGCCAACATA | 2.49
5 | ATCTCTAGGTAACGAAGTTCAGTGAATGCCGAAC | 3.22
6 | CATACAGGGTCAGCCAGGCCAGAGTAGGGACGGC | 1
7 | ATATGAAGGTTAGCTGGGGTCATTCAGACTAGGC | 1.16
8 | ATCTCTAGGTAAAGATAGTTCAGCGAATGCAAAT | 2.37
9 | TATACAGGGTCAAAGCCCAGAGTACGAATGTCGA | 2.27
10 | TCTGCTAAGTCAACGATGGTCAGCTAATCTGCTA | 0.507
11 | ATATGTAGGTTACATCCGGGTTATTCAGGCTATG | 7.44
12 | CCTATTACTTGACCATAAGGGCAACCGAAGCTCG | 0.621
13 | CCTATTAGTTGACCATAAGGGCGACCGAAGCTCG | 0.603
14 | TCTAGTTGGTCACTGAGGTCACACACGACGGGTA | 2.68
15 | TCTGCTAGGTCAACGATGGTCAGCTCATCTGCTA | 4
16 | AGAATGAGGTTATACGCAGATCAGGGAAGAAAGT | 2.73
17 | TCTATTAGTTGTTTAGGGCAACCGAAACAGCGGA | 1.98
18 | CCCGACAGGTGAAAGGTAACTCAGTCTGGTACGC | 1.64

Tested on: PPARg:RXRa IVT, anti-PPARg (NR concentration 270 nM, RXRa partner concentration 90 nM)
Assay: as above
Outline: as §1

Row | Sequence | PBM binding z-score
19 | TCTCGGAGGACACGAAGGTCAGAGCCTTCCAGAG | 0.917
20 | ACAGACAGGTGAGTGAAGGTAACGCAGCTGGACG | 1.04
21 | AGTCAAAGTTCAGGACGAGGTATCGTAAAGCACG | 0.996
22 | TCTAGTTGGTCACGGCGGTCACACACGACGGGTA | 3.13
23 | ACTGACGGGTCAACGAGGTTATAGCACGCGTATA | 2.54
24 | TCGAGTAGGTTAGGGGCAATCAGAATGGCGTCGA | 1.37
25 | AGAATGAGGTTAAGATCAGCGAAACAGAATACAT | 2.37
26 | TCAGACAAGTGAAGGTAACTCAGGTACGCAGTCG | 0.111
27 | ACTATTAGTTGACTTAGGGCAACCGCTACGACGC | 0.703
28 | ATGTGTAGGTTAAGGGTCATTCAGGTTGGTTCGC | 5.47
29 | CAAACTCGGTCACGAAAGGTCAAAGTCGAATGAC | 5.86
30 | ATATATAGGTTACATCCGGGTCATTCAGGCTATG | 7.26
31 | AGAATGAGGTTACCAAAGATCATGGAAACGCTTG | 3.68
32 | TTACCAAGCTGAAAGGTCGTTGATGCACGCCTTG | 0.156
33 | CTCGAAAGGTCGTGCTCAGCTGAGTATACCAAAC | 1.49
34 | ACCGAAAGGTCGACGAGGTGAGTATACACCGTTT | 2.03
35 | AGCATGAGGTTATTAAGATCAGGGAATTGCGGTC | 0.818
36 | AGAACGAGGGCAATGATTTGATAGCACGGGTGGC | 2.89
37 | TCATATAGGTAATACAGGTGACAGTCGGCATCTA | 3.85
38 | CCTAGCAGGCCAATCTGGGCCACTCAAGGCTTGA | 2.85

Row | Sequence | PBM binding z-score
39 | CCAAACAGGTGAGAAGGTAACTCAGCCTCGATTA | 1.46
40 | GTTAGTTGGTCAGTAAAAGGTCACACACCGGTCG | 3.66
41 | TCATATAGGTAAATGCTAGGGGAAAGTCCGATCT | 2.11
42 | CCTTACGGTTCACTCCAGGTTATAGCATCGGAGT | 0.401
43 | ACTAGCAGGCCAAGTTTGGGTCTCTCAAACAAAG | 0.0697
44 | TCGACTAGGTTAGTCGGGGCATTCAGCCAACATA | 2.12
45 | ATCTCTAGGTAACGAAGTTCAGTGAATGCCGAAC | 2.82
46 | CATACAGGGTCAGCCAGGCCAGAGTAGGGACGGC | 2.6
47 | ATATGAAGGTTAGCTGGGGTCATTCAGACTAGGC | 2.19
48 | ATCTCTAGGTAAAGATAGTTCAGCGAATGCAAAT | 1.47
49 | TATACAGGGTCAAAGCCCAGAGTACGAATGTCGA | 4.44
50 | TCTGCTAAGTCAACGATGGTCAGCTAATCTGCTA | -0.186
51 | ATATGTAGGTTACATCCGGGTTATTCAGGCTATG | 7.16
52 | CCTATTACTTGACCATAAGGGCAACCGAAGCTCG | 0.836
53 | CCTATTAGTTGACCATAAGGGCGACCGAAGCTCG | 0.201
54 | TCTAGTTGGTCACTGAGGTCACACACGACGGGTA | 4.25
55 | TCTGCTAGGTCAACGATGGTCAGCTCATCTGCTA | 4.36
56 | AGAATGAGGTTATACGCAGATCAGGGAAGAAAGT | 2.31
57 | TCTATTAGTTGTTTAGGGCAACCGAAACAGCGGA | 1.19
58 | CCCGACAGGTGAAAGGTAACTCAGTCTGGTACGC | 2.67

Tested on: PPARg DBDmut:RXRa IVT, anti-PPARg (DBD mutation: PPARg1 K132A/R137A, NR concentration 270 nM, RXRa partner concentration 90 nM)
Assay: as above
Outline: as §1

Row | Sequence | PBM binding z-score
59 | TCTCGGAGGACACGAAGGTCAGAGCCTTCCAGAG | -1.24
60 | ACAGACAGGTGAGTGAAGGTAACGCAGCTGGACG | -1.24
61 | AGTCAAAGTTCAGGACGAGGTATCGTAAAGCACG | 0.0216
62 | TCTAGTTGGTCACGGCGGTCACACACGACGGGTA | 1.09
63 | ACTGACGGGTCAACGAGGTTATAGCACGCGTATA | 0.338
64 | TCGAGTAGGTTAGGGGCAATCAGAATGGCGTCGA | -0.745
65 | AGAATGAGGTTAAGATCAGCGAAACAGAATACAT | 1.19
66 | TCAGACAAGTGAAGGTAACTCAGGTACGCAGTCG | 0.0158
67 | ACTATTAGTTGACTTAGGGCAACCGCTACGACGC | 0.862
68 | ATGTGTAGGTTAAGGGTCATTCAGGTTGGTTCGC | 1.46
69 | CAAACTCGGTCACGAAAGGTCAAAGTCGAATGAC | 1.31
70 | ATATATAGGTTACATCCGGGTCATTCAGGCTATG | 3.67
71 | AGAATGAGGTTACCAAAGATCATGGAAACGCTTG | 0.737
72 | TTACCAAGCTGAAAGGTCGTTGATGCACGCCTTG | -0.407
73 | CTCGAAAGGTCGTGCTCAGCTGAGTATACCAAAC | 0.246
74 | ACCGAAAGGTCGACGAGGTGAGTATACACCGTTT | 0.47
75 | AGCATGAGGTTATTAAGATCAGGGAATTGCGGTC | 0.518
76 | AGAACGAGGGCAATGATTTGATAGCACGGGTGGC | 0.782
77 | TCATATAGGTAATACAGGTGACAGTCGGCATCTA | 1.35
78 | CCTAGCAGGCCAATCTGGGCCACTCAAGGCTTGA | -0.703

Row | Sequence | PBM binding z-score
79 | CCAAACAGGTGAGAAGGTAACTCAGCCTCGATTA | 0.108
80 | GTTAGTTGGTCAGTAAAAGGTCACACACCGGTCG | 1.57
81 | TCATATAGGTAAATGCTAGGGGAAAGTCCGATCT | 1.09
82 | CCTTACGGTTCACTCCAGGTTATAGCATCGGAGT | 0.147
83 | ACTAGCAGGCCAAGTTTGGGTCTCTCAAACAAAG | -1.53
84 | TCGACTAGGTTAGTCGGGGCATTCAGCCAACATA | -0.552
85 | ATCTCTAGGTAACGAAGTTCAGTGAATGCCGAAC | 0.456
86 | CATACAGGGTCAGCCAGGCCAGAGTAGGGACGGC | 0.502
87 | ATATGAAGGTTAGCTGGGGTCATTCAGACTAGGC | 0.859
88 | ATCTCTAGGTAAAGATAGTTCAGCGAATGCAAAT | 0.72
89 | TATACAGGGTCAAAGCCCAGAGTACGAATGTCGA | 3.06
90 | TCTGCTAAGTCAACGATGGTCAGCTAATCTGCTA | -0.69
91 | ATATGTAGGTTACATCCGGGTTATTCAGGCTATG | 4.04
92 | CCTATTACTTGACCATAAGGGCAACCGAAGCTCG | 0.25
93 | CCTATTAGTTGACCATAAGGGCGACCGAAGCTCG | -0.102
94 | TCTAGTTGGTCACTGAGGTCACACACGACGGGTA | 2.09
95 | TCTGCTAGGTCAACGATGGTCAGCTCATCTGCTA | 2.19
96 | AGAATGAGGTTATACGCAGATCAGGGAAGAAAGT | 1.31
97 | TCTATTAGTTGTTTAGGGCAACCGAAACAGCGGA | 1.27
98 | CCCGACAGGTGAAAGGTAACTCAGTCTGGTACGC | -0.316
